These results are taken from ChEMBL document CHEMBL3988442, “University of Dundee, Small-Polar-MMV Screening Library” (2021).

Among all 38,000 compounds or so, about 1,200 (3.2%) showed an effect of 50% or more. The median lay at about -58%. What follows is part of a selection rich in strong results, with near analogues and random picks from the rest.

For this assay, the system named is Plasmodium falciparum. Put plainly: Calibr Malaria Delayed Death Assay SOP. The assay is classed as functional, organism-based. On the set-up: scale not given: in the data most compounds retested in dose-response had high values. The following applies: concentration 4.99e-06 (unit not given; other assays of the set use mol/L).
Take `CO[C@@H]1CCN(c2ncccn2)[C@H]1Cc1ccccc1`: the “Percent Effect” value is -224.1%.

Turning to `Cc1cc(C)cc(NC(=O)CC2CN(Cc3ccccc3)CCO2)c1` (stereo not given), the “Percent Effect” value is listed as -128.2%.

Regarding `Cc1cnc(C(=O)N2CCOCC2C)cn1` (stereo not given), the “Percent Effect” value is listed as -104.7%.

In the case of `Cc1ccc(NC(=O)NCCc2cnn(C)c2)c(N(C)C)n1`, the “Percent Effect” value is reported as -69.56%.

Turning to `Cc1noc(CN(C)C2CCCN(Cc3noc(C4CC4)n3)C2)n1` (stereo not given), the “Percent Effect” value is listed as -141.9%. Take `FC1(F)CCNCC12CCN(c1cccnc1)C2.O=C(O)C(F)(F)F.O=C(O)C(F)(F)F` (stereo not given): the “Percent Effect” value was determined as 64.81%. Next, `CCn1cc(NC(=O)C2CCN(Cc3ccccc3)CC2)cn1`: -64.73%; `Cc1cc(C)n(CC(=O)N(CC2CN(C)CCO2)c2nccs2)n1` (stereo not given): -86.12%. For `CC(C(=O)NN1CCOCC1)n1nc(C(F)(F)F)c(Cl)c1C1CC1` (stereo not given), the “Percent Effect” value is reported as -94.38%. Next, `Cc1ccc(C(=O)N2CCO[C@H]3[C@H](OCC4CCOCC4)CC[C@@H]32)o1`: -19.31%. Regarding `Cc1nc(C)n(CC2CCCN(Cc3nc(-c4ccco4)no3)C2)n1` (stereo not given), the “Percent Effect” value is on record as -26.23%. `CCC(=O)N1CCC(c2cncc(Oc3cccnc3)n2)CC1`: the “Percent Effect” value is -187.7%. For `COc1ccc(C(C)NCc2ccnn2C)cc1Cn1cccn1` (stereo not given), the “Percent Effect” value is recorded as -53.25%. With `O=C(NC1CCN(c2ccccc2OC(F)F)C1)c1cccnc1` (stereo not given), the “Percent Effect” value is on record as -43.56%. In the case of `COc1cccc(C(=O)N2CCCC(CNS(C)(=O)=O)C2)c1` (stereo not given), the “Percent Effect” value is listed as -46.69%.

As to `O=C(C(CNCc1ccco1)c1ccccc1)N1CCOCC1` (stereo not given), the “Percent Effect” value was -74.95%.

For the molecule `CC(Cn1cccn1)NC(=O)N1CCN(Cc2ccco2)CC1` (stereo not given), the “Percent Effect” value was -74.02%.

With `COc1ccc(OC)c(Sc2ncccc2C(=O)N(C)CCC#N)c1`, the “Percent Effect” value stood at -164.4%.

In the case of `CN1CCO[C@@H]2CN(S(=O)(=O)c3ccc(F)cc3)CC[C@@H]2C1.O=C(O)C(F)(F)F`, the “Percent Effect” value is 61.54%. In the case of `CCOc1c(F)cccc1C(=O)N(CC)C(C)c1cccnc1` (stereo not given), the “Percent Effect” value is reported as -44.59%. For `CC(C)C(=O)N1CCC2(CCN2CC2CC2)C1.O=C(O)C(F)(F)F` (stereo not given), the “Percent Effect” value is -79.93%.

On to `CCc1nc(CN2CCCC(N(C)CCn3cccn3)C2)no1` (stereo not given), for which the “Percent Effect” value is listed as -71.81%. As for `CCS(=O)(=O)c1ccc(N2CCC(NC(C)=O)CC2)cc1`, the “Percent Effect” value was -87.36%. Take `Cn1ccnc1-c1cn(CCCc2nnc(N)s2)nn1`: the “Percent Effect” value was found to be -41.76%. With `CCc1ccc(-c2cc(C(F)(F)F)nc(N3CCC(N)CC3)n2)cc1`, the “Percent Effect” value is recorded as 81.95%. With `OC1CCN(Cc2ccc(CNc3ncc(Cl)cc3F)cc2)CC1`, the “Percent Effect” value was 26.38%. Next, `COc1cccc(CN2CC[C@H]3[C@@H](C2)[C@H](c2ccsc2)CN3C(C)=O)c1`: 52.59%; `COCCNC(=O)c1ccc2c(=O)n3c(nc2c1)CCCCCC3`: -86.41%; `COCC(=O)NCC1CCN(Cc2ccsc2)CC1`: -175%. For `Cc1ccc(C(=O)N2CC(=O)N(Cc3cccs3)CC(O)C2)cc1` (stereo not given), the “Percent Effect” value is listed as -71.11%. As for `OCC1CCCN(Cc2c(C3CCCC3)[nH]c3ncccc23)C1` (stereo not given), the “Percent Effect” value is given as 11.34%. For `COc1ccc(Br)c(NC(=O)NCc2cnn(C)c2)c1`, the “Percent Effect” value is -45%. For `Cc1sc2nc(C(F)(F)F)nc(N3CCCN(C)CC3)c2c1C`, the “Percent Effect” value was determined as 75.15%.

For the molecule `Cc1ccoc1C(=O)N1CC[C@H]2[C@H](C[C@@H](CN3CCCC3)N2C)C1.O=C(O)C(F)(F)F.O=C(O)C(F)(F)F`, the “Percent Effect” value is on record as -53.97%. Regarding `CC(C)N(CCNC(=O)c1[nH]nc2ccc(I)cc12)C(C)C`, the “Percent Effect” value came to 86.77%.

Regarding `Cc1ccccc1CCC1CCCN(C(=O)Cc2cc(=O)[nH]c(N)n2)C1` (stereo not given), the “Percent Effect” value was determined as -123.2%. Take `CN(Cc1cccnc1)CC1CC12CCCC2` (stereo not given): the “Percent Effect” value was -51.15%.

Take `Cc1nc(N(C)C)nc(-c2cccc(-c3ccn(CCCF)n3)c2)c1C`: the “Percent Effect” value is listed as -133.9%.

Take `CN1CC(=O)N(c2ccccc2)CC12CCN(CCO)C2.O=C(O)C(F)(F)F.O=C(O)C(F)(F)F` (stereo not given): the “Percent Effect” value is listed as -19.33%. As for `Cc1c(C(=O)NCC2CCN(C)C2)n(C)c2c(C)cccc12` (stereo not given), the “Percent Effect” value is listed as 8.044%.

In the case of `CCN1CCC(Cn2ccc3c(OC)c(OC)ccc3c2=O)C1` (stereo not given), the “Percent Effect” value is on record as 20.65%. Take `Cc1cccc(C2(NCCCS(C)(=O)=O)CCCC2)c1`: the “Percent Effect” value is listed as 88.41%. Take `O=C(c1cccs1)N1CCc2ncc(Cn3cncn3)n2CC1`: the “Percent Effect” value was -172.5%. For `O=C(O)C(F)(F)F.O=C(O)C(F)(F)F.c1nc(CNC2CCOCC2)c2n1CCCN(CC1CC1)C2`, the “Percent Effect” value came out at -115.6%. For the molecule `CCS(=O)(=O)N1CCC2(CCN(C(=O)c3cccs3)CC2)CC1`, the “Percent Effect” value is -4.516%. For the molecule `NC(=O)C1CCN(c2nccc(-c3c[nH]nc3C3CCCCC3)n2)CC1`, the “Percent Effect” value is reported as 12.3%.

As to `CSc1nc2ncc3c(=O)n(CCN4CCCCC4)ccc3n2n1`, the “Percent Effect” value was -81.14%.

For the molecule `CC(=O)N1CCOC2(CCCN(C(=O)c3ccc(Cl)cc3)C2)C1` (stereo not given), the “Percent Effect” value is -118.1%.

`CN(C)c1nc(N2CCCC2)nc2c1CCN(Cc1nccn1C)CC2.O=C(O)C(F)(F)F`: the “Percent Effect” value is on record as 3.003%. Consider `O=C(c1ccc[nH]1)N1CCOCC2(CCN(C3CCOCC3)C2)C1` (stereo not given), for which the “Percent Effect” value was -29.73%. In the case of `Cc1cccc(N2CC[C@H]3[C@H](CO[C@@H]3CN(C)Cc3ccco3)C2)n1.O=C(O)C(F)(F)F.O=C(O)C(F)(F)F`, the “Percent Effect” value is on record as 3.761%.

Regarding `CNC(=O)CN(C(=O)c1ccc(SC)o1)c1cccc(F)c1`, the “Percent Effect” value is -133.7%. For the molecule `COc1cccc(C2(C(=O)NC3CCc4nccn4C3)CCCC2)c1` (stereo not given), the “Percent Effect” value was determined as 52%. As to `COC1CCCN(C2CCN(c3cccc(-c4csc(C)n4)c3)CC2)C1` (stereo not given), the “Percent Effect” value is -26.41%. For the molecule `N#Cc1cnc2c(F)cc(F)cc2c1NC1CCN(CC(N)=O)CC1`, the “Percent Effect” value is recorded as -21.61%.

Turning to `CC(C)C(NC(=O)NCCNc1ccccn1)c1cccs1` (stereo not given), the “Percent Effect” value was 11.18%.

`Cc1ccccc1C1(CN)CCOCC1`: the “Percent Effect” value is recorded as 37.02%. `Cc1cccc(NC(=O)N2CC(C(=O)NC(C)C)C3(CCOCC3)C2)c1` (stereo not given): the “Percent Effect” value is given as -4.046%.

`COc1cccc(CNC(=O)c2cc(C)nc(N3CCCC3)n2)c1`: the “Percent Effect” value is on record as -64.99%. `CC(C)OC(=O)N1CCC(c2nnc(Cn3ccnc3)n2C)CC1`: the “Percent Effect” value was -243.5%.
